Results taken from PubChem BioAssay.
Values joined by “and” are separate entries in the source; they are usually repeats but may differ in a detail not shown here. Identical values can stand only once. A number with no mark means an inactive call. No rule for the calls is given here.

What follows are compounds tested against Pantothenate synthetase (Mycobacterium tuberculosis (strain ATCC 25618 / H37Rv)) (UniProt P9WIL5) (assay: Coupled enzyme confirmation of inhibitors against recombinant Mtb PanC (AID 375;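 also: 0% = full reaction with vehicle and 100% = no enzyme background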)). Conditions: coupled enzyme assay; at 10 µM, hits give high values.
Chain of Pantothenate synthetase (Mycobacterium tuberculosis (strain ATCC 25618 / H37Rv)) (P9WIL5 whole entry, looked up): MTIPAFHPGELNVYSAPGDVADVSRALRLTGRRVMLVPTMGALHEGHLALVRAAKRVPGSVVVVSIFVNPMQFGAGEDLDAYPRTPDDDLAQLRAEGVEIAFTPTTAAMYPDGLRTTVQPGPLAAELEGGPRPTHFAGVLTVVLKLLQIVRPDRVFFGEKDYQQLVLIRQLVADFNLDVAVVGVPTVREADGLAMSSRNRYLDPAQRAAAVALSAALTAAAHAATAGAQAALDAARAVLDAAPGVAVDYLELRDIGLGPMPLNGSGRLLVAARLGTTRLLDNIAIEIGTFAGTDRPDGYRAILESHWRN

SMILES | inhibition
Cc1ccc(-n2c(-c3ccncc3)nnc2-c2cccs2)cc1 | 1%
N=c1c(C(=O)NCc2ccc(F)cc2)cc2c(=O)n3ccccc3nc2n1CCCN1CCOCC1 | 0%
Cc1ccc(S(=O)(=O)NCCSc2nnnn2-c2ccc(C(N)=O)cc2)cc1 | 0%
O=C(O)CC(NC(=O)c1ccccc1NC(=O)c1ccccc1)C(=O)O (stereo not drawn) | 0%
CCc1nc(SCC(=O)NCc2ccco2)c2c3c(sc2n1)CCCC3 | 4%
O=C1c2ccccc2C(Nc2ccc(F)cc2F)N1CCN1CCOCC1 (stereo not drawn) | 0%
Cc1cc(C)n(-c2nc3c(c(=O)[nH]c(=O)n3C)n2Cc2ccc(F)cc2)n1 | 0%
CC1CN(S(=O)(=O)c2ccc(Cl)c(C(F)(F)F)c2)CC(C)O1 (stereo not drawn) | 0%
CC(=O)c1c(C)[nH]c(C(=O)N2CCN(C(=O)c3ccco3)CC2)c1C | 0%
COC(=O)c1sc(S(=O)(=O)Nc2ccc3cn[nH]c3c2)c(C(=O)OC)c1C | 0%
Cn1c(Cc2cccs2)nnc1SCC(=O)N1CCc2ccccc21 | 0%
CC(=O)c1ccc2c3c(cccc13)C(=O)N(c1c(C)nn(C)c1C)C2=O | 0%
COc1ccc(CCN(C)CCCC(C#N)(c2cc(OC)c(OC)c(OC)c2)C(C)C)cc1OC (stereo not drawn) | 0%
COc1ccccc1CC(NC(C)=O)C(=O)NC1CCN(c2nnnn2-c2ccccc2)CC1 (stereo not drawn) | 0%
CCc1nnc(NC(=O)C2Cc3ccccc3CN2S(=O)(=O)c2cccs2)s1 (stereo not drawn) | 1%
COC(=O)C1=C(C)Nc2ncnn2C1c1ccco1 (stereo not drawn) | 0%
C[C@]12CCC(=O)C=C1CC[C@@H]1[C@@H]2[C@@H](O)C[C@@]2(C)[C@H]1CC[C@]2(O)C(=O)COC(=O)CCC(=O)O | 0% and 2%
O=C(NCc1ccc(F)cc1)c1cc2ccccn2n1 | 1%
CCCC(C)C(=O)Nc1ccc(C(N)=O)cc1 (stereo not drawn) | 3%
Cn1c(=O)c2nc(Cl)n(Cc3ccc(Cl)cc3Cl)c2n(C)c1=O | 6%
CC1CCCN(C(=O)CN2CCN(C(=O)c3ccco3)CC2)C1 (stereo not drawn) | 0%
CN(C)c1oc(-c2ccccc2Cl)nc1C#N | 4%
CCC(=O)N1CCN(CCN=CC2=C(O)CC(C)(C)CC2=O)CC1 | 0%
